Hits are enriched below; roughly 4.2% of the tested compounds scored in any of these assays.
hgDAF-12 ag: activates the H. glycines DAF-12 receptor ligand-binding domain; HEK293 GAL4-hgDAF12 UAS-luciferase reporter, agonist luminescence; normalized to butyrate control; activation, % at 6.8 µM; 370,000 tested, 1.8% active;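 active = activation above a cutoff set at the mean of all screened compounds plus 3 SD, cut at about 10% in these data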
Wnt act: Wnt/beta-catenin pathway activation; activation, % at 9.35 µM; Wnt/beta-catenin reporter cell assay, activator, plate reader; AID 743398; 300,000 tested, 1.2% active; in the data active = activation above about 30%, passing the limit was not always enough; inconclusive = no clear call, values can overlap the other calls
ssDAF-12 act: activators of S. stercoralis DAF-12 nuclear receptor | HEK293 ssDAF-12/GRIP1 lit1-tk-luc reporter, luminescence; % of 3 µM dafachronic acid response | activation, % at 6.8 µM | 370,000 tested, 1% active | AID 652126;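 active = activation above the mean over all tested compounds plus 3 SD, cut at about 0.9% in these data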
DAX1 StAR inh: inhibitors of DAX1 repression of SF-1 activated StAR promoter | HEK293T StAR-luciferase reporter, SF-1/DAX-1 repression relief | inhibition, % at 6.8 µM | 370,000 tested, 1.1% active | AID 652010;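 active = inhibition above the mean over all tested compounds plus 3 SD, cut at about 3.6% in these data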;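 note: higher inhibition means more luminescence from relief of DAX-1 repression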
esBAF inh: inhibitors of esBAF chromatin remodeling in mouse ES cells; reporter increase, % at 12.5 µM; Bmi1-luciferase knock-in reporter, 24 h; 100% = twice the neutral-well signal; AID 602393; 350,000 tested, 2% active; in the data active = activation above about 40%; inconclusive = no clear call, values can overlap the other calls;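 note: a rise in the Bmi1 reporter signal indicates esBAF inhibition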
hcDAF-12 act: activates DAF-12 receptor from parasite H. contortus; HEK293 hcDAF-12 lit1-tk-luc reporter, luminescence; 0% DMSO, 100% Δ7-dafachronic acid; 370,000 tested, 1.4% active; AID 652067; activation, % at 6.8 µM;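 active = activation above the mean of all tested compounds plus 3 SD, cut at about 5.5% in these data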
Hits are given with their value; i = inactive; ? = inconclusive; nt = not tested or not shown.

SMILES | hgDAF-12 ag | Wnt act | ssDAF-12 act | DAX1 StAR inh | esBAF inh | hcDAF-12 act
O=C(CCC(=O)N1CCOc2ccccc21)NCCCN1CCCCC1 | i | i | i | i | i | i
CC(c1ccco1)N(C(=O)COc1ccc(Cl)cc1)c1ccccn1 (stereo unspecified) | i | nt | i | i | 72.4 | i
CCc1ccc(C(=O)c2cncc(Br)c2)cc1 | i | i | i | i | 46 | i
Cc1noc(C)c1NC(=O)Nc1ccc2c(c1)C(=O)N([C@@H](C)CO)C[C@@H](C)[C@@H](CN(C)Cc1ccc(C(=O)O)cc1)O2 | nt | nt | nt | nt | i | nt
CC(=O)[C@@]1(O)Cc2c(O)c3c(c(O)c2[C@H](O[C@H]2C[C@H](N)[C@H](O)[C@H](C)O2)C1)C(=O)c1ccccc1C3=O | i | i | 3.6 | i | i | i
COc1ccc(S(=O)(=O)Nc2ccc3c(c2)CC(=O)N([C@@H](C)CO)C[C@H](C)[C@@H](CN(C)C(=O)Nc2ccc(F)cc2)O3)cc1 | nt | nt | nt | nt | i | nt
c1ccc2nc(-c3ccc(N4CCOCC4)cc3)ccc2c1 | i | nt | i | 3.8 | i | 6.3
O=C(CCSc1ccc(Cl)cc1)NC12CC3CC(CC(C3)C1)C2 | i | i | i | i | 50 | i
O=C(c1ccc2c(c1)OCO2)N1C[C@H]2[C@@H](c3ccccc31)[C@@H](CO)N2Cc1ccccc1Cl | nt | nt | nt | nt | i | nt
Brc1ccc(-c2nc3ccc(Br)cn3c2Cc2ccccc2)cc1 | 11.8 | i | i | i | i | i
Cc1[nH]c2ccccc2c1C(=O)C(=O)Nc1ccc2c(c1)OCO2 | i | i | i | i | 52.1 | i
COc1ccc(C=C2Cc3ccccc3C2=O)cc1 | 11 | i | i | i | nt | i
Cc1ccc(-c2nc3ccccc3[nH]2)cc1NC(=O)/C=C/c1ccco1 | i | nt | i | i | i | i
CC(=O)Nc1cccc(NC(=O)Nc2ccc(F)cc2F)c1 | i | i | 1.3 | i | nt | i
O=C(NC1CCCC1)c1ccc2nc[nH]c2c1 | i | nt | i | i | i | i
COc1cc(OC)c(C2CC(=O)N3CN(c4ccc(C)cc4)CSC3=C2C#N)cc1OC (stereo unspecified) | i | 37.6 | i | i | i | i
O=C(C[C@H]1CC[C@@H](NC(=O)c2cccnc2)[C@@H](CO)O1)NCCN1CCCCC1 | nt | nt | nt | nt | i | nt
CC(C)(C)NS(=O)(=O)c1ccc(NC(=O)Cc2ccccc2[N+](=O)[O-])cc1 | i | i | i | i | nt | i
O=C(N/N=C/C1CC=CCC1)c1ccccc1O (stereo unspecified) | i | nt | i | i | i | i
CCOC(=O)c1ccc(CSc2nnc(N)s2)cc1 | i | nt | i | i | 48 | i
O=C(Nc1ccccc1F)c1ccc(OCc2ccccc2)cc1 | 10.7 | i | i | i | nt | i
CO[C@@H](C(=O)N(C)C[C@@H]1OCc2ccccc2-c2ccccc2C(=O)N([C@H](C)CO)C[C@@H]1C)c1ccccc1 | nt | nt | nt | nt | i | nt
COc1cc(/C=C/C(=O)OCC(=O)NCCc2ccccc2)cc(OC)c1OC | i | 41 | i | i | nt | i
COc1ccccc1N=Nc1ccc(N)c(C)c1 | i | i | i | i | i | i
CC1CCCN(S(=O)(=O)c2ccc(CN3C(=O)c4cccnc4C3=O)cc2)C1 (stereo unspecified) | i | i | i | 3.8 | i | i
SMILES | hgDAF-12 ag | Wnt act | ssDAF-12 act | DAX1 StAR inh | esBAF inh | hcDAF-12 act
S=C(NNC(=S)Nc1ccc(Cl)cc1)NNc1ccccc1 | i | i | i | i | nt | i
O=c1oc2ccccc2cc1NCc1ccccc1O | i | i | i | i | 63.3 | i
CCC(C)(C)C1CCc2[nH]nc(C(=O)NN)c2C1 (stereo unspecified) | i | i | i | i | nt | i
O=C(COc1ccc2c(c1)OCO2)Nc1ccccc1F | 12.7 | ? | i | i | i | i
CNC(=O)C[C@H]1CC[C@H]2[C@@H](COc3ccc(NC(=O)Nc4ccccc4F)cc3C(=O)N2C)O1 | nt | nt | nt | nt | i | nt
COc1ccc(/C=N/OCC(=O)Nc2nc3ccccc3s2)cc1 | i | i | i | i | i | i
Cc1cccc(-c2ccc3c(c2)C2CC3CCN2C(=O)OCc2ccccc2)c1 (stereo unspecified) | i | i | i | i | i | i
Cc1cc(=S)c2ccccc2[nH]1 | i | i | 1.3 | i | nt | i
CCCC#Cc1ccc([C@@H]2[C@H](C#N)N(C(=O)C3CCCC3)[C@H]2CO)cc1 | nt | nt | nt | nt | i | nt
O=C(Nc1ccc(C(O)(C(F)(F)F)C(F)(F)F)cc1)c1ccc(F)cc1F | i | nt | i | nt | nt | i
Cc1ccnc(NC(=O)c2cc([N+](=O)[O-])cc([N+](=O)[O-])c2)c1 | i | i | i | i | nt | i
CCOC(=O)c1ccc(Cl)c(NC(=O)c2ccc(-c3ccccc3)cc2)c1 | i | i | i | i | i | i
c1cncc(Nc2nc(-c3cccs3)cs2)c1 | nt | i | nt | nt | 69 | nt
C[C@@H]1CN([C@@H](C)CO)C(=O)c2cc(NS(=O)(=O)c3cccs3)ccc2O[C@@H](C)CCCCO[C@@H]1CN(C)Cc1ccc(C(F)(F)F)cc1 | nt | nt | nt | nt | i | nt
O=C(Nc1cc(F)c(Br)cc1F)c1ccc(Cl)cc1 | i | 49.0 | i | i | nt | i
CC1=CC(=O)Nc2ccccc2S1 | 11.0 | i | 1.1 | i | nt | 5.7
CCOC(=O)c1cccc(COC(=O)c2cccc(-c3nnc(-c4ccccc4)o3)c2)c1 | i | 55 | i | i | nt | i
CC(=O)c1sc(N/N=C\c2ccccc2O)nc1C | 25.5 | i | i | i | i | i
Cc1cc2nc(N3CCN(C(=O)c4ccco4)CC3)sc2cc1C | i | ? | i | i | 69.5 | i
CCOC(=O)c1[nH]c2ccc(F)cc2c1NC(=O)c1ccccc1C(=O)O | i | i | i | i | 54 | i
Cc1cc2nn(-c3ccccc3)nc2cc1NC(=O)c1cccs1 | i | 30.9 | i | i | nt | i
COc1ccc(CC(=O)O/N=C(\N)c2ccccn2)cc1OC | i | i | i | i | i | i
CC(NC(=O)Nc1ccccc1)C(c1cccs1)N1CCOCC1 (stereo unspecified) | i | i | i | i | i | i
CC(C)Nc1nc(Cl)nc(Nc2ccccc2)n1 | i | i | i | i | 61 | i
C[C@@H]1CN([C@@H](C)CO)C(=O)c2cc(C#CCN(C)C)cnc2O[C@H]1CN(C)C(=O)CN1CCOCC1 | nt | nt | nt | nt | i | nt
Cc1ccc(-c2nn(-c3ccccc3)cc2/C=C2\SC(=S)N(CC(=O)O)C2=O)cc1 | i | i | 1.6 | i | i | i
CN1CCN(C(=O)C2CCC(=O)N(CCc3cccc(F)c3)C2)CC1 (stereo unspecified) | i | i | i | i | nt | i
c1ccc(-c2ccc3cnccc3n2)cc1 | i | i | i | i | 51.9 | i
CCCC(=O)Nc1ccc2c(c1)C(=O)N(C)C[C@H](OC)[C@@H](C)CN(CC1CCCC1)[C@@H](C)CO2 | nt | nt | nt | nt | i | nt

Assay outcomes deposited in PubChem BioAssay by several laboratories.
